Our source for the Potency and outcome values is PubChem BioAssay (NCATS).

Inconclusive results are not listed. The source made the active and inactive calls. Unless noted, calls follow the shape of the dose curve; as a rule, active = well fitted curve in the direction sought with a large enough effect; inconclusive = small, poorly fitted or top-dose-only effect, or another doubt; inactive = no such curve, though single readings can be large; an effect the other way counts as inactive or inconclusive.

Assay [1] deals with Luciferin 4-monooxygenase (Photinus pyralis) (UniProt P08659). Kind of assay: Biochemical firefly luciferase enzyme assay for NPC (AID 624030).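 Also: purified P. pyralis luciferase at 10 nM with luciferin and ATP substrate; series mostly up to about 59 µM; nearly all actives have a fitted effect of over 70% in size.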 Put shortly:
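Counter-screen for direct inhibition of the luciferase enzyme by approved-drug library compounds, run at 10 nM enzyme in 50 mM Tris acetate (final). Luminescence was read within 5 min of enzyme-buffer addition and normalized to PTC124 versus DMSO (0%).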

The nature of assay [2]: S16 Schwann cell viability assay (CellTiter-Glo assay) (AID 624031). Also: nearly all actives have a fitted effect of over 70% in size. Also: potency is read from the fitted curve at half-maximal effect. Put shortly: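 Cells were seeded at 500-750 per well in phenol red-free DMEM with 10% FBS and left overnight. Compounds or DMSO were pinned in, incubation ran 24 h at 37 °C/5% CO2, then CellTiter-Glo reagent was added and luminescence measured.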
In general terms: ATP-based viability assays read luminescence as a measure of living cells.

Assay [3] can be described thus: S16 Schwann cell PMP22 intronic element beta-lactamase assay (AID 624044; calls by dose curve; also: nearly all actives have a fitted effect of over 15% in size). In short, it runs like this:
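Beta-lactamase reporter under a PMP22 intronic regulatory element in stable S16 rat Schwann cells; 24 h compound exposure. 460 nm blue signal normalized between DMSO (0%) and potassium clavulanate, with 535 nm FRET tracking viability; curves classed by r2 and response.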

Assay [4] addresses Glutaminase kidney isoform, mitochondrial (Homo sapiens) (UniProt O94925). Kind of assay: qHTS for Inhibitors of Glutaminase (GLS): LOPAC Validation (AID 624146).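 Also: glutamate product detected by oxidase and peroxidase coupled Amplex red fluorescence gain; series mostly up to about 46 µM; nearly all actives have a fitted effect of over 60% in size.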 Put shortly: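 hKGA in 45 mM KH2PO4 (pH 8.2), 0.02% Tween-20 with compound, then 1mM L-Glutamine (stock as added) plus glutamate oxidase/HRP/Amplex red coupling mix. Fluorescence read initially and after 30 min at RT; signal change reflects glutamate formation.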
In general terms: In qHTS, concentration-response curves come from the screen itself.

Assay [5] in a line: qHTS of Trypanosoma Brucei Inhibitors: LOPAC Validation (AID 624147). In short, it runs like this: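 Quantitative HTS: titrated library compounds versus trypanosomal pyruvate kinase in TEA buffer (pH 7.2) containing KCl, MgCl2, BSA and Tween-20. Reactions were initiated with ADP, 130 uM final. Kinase-Glo Plus luminescence was read after 45 min at RT.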

Luciferin 4-monooxygenase (Photinus pyralis), sequence (P08659 whole entry, looked up): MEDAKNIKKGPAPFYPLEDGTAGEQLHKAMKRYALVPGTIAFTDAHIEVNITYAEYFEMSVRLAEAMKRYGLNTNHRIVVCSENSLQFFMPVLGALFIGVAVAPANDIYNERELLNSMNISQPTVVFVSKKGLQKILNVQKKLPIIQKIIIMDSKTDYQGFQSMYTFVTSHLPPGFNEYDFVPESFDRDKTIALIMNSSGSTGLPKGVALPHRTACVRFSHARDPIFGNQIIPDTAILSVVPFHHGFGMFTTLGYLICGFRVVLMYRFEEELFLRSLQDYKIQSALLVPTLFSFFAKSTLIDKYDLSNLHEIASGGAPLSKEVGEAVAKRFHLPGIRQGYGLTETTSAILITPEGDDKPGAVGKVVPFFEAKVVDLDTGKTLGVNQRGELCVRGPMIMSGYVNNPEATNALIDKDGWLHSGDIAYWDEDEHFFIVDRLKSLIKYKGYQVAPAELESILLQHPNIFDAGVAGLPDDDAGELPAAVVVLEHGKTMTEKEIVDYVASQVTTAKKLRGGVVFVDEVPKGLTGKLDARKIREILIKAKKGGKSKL
Glutaminase kidney isoform, mitochondrial (Homo sapiens), sequence (O94925 whole entry, looked up, canonical isoform): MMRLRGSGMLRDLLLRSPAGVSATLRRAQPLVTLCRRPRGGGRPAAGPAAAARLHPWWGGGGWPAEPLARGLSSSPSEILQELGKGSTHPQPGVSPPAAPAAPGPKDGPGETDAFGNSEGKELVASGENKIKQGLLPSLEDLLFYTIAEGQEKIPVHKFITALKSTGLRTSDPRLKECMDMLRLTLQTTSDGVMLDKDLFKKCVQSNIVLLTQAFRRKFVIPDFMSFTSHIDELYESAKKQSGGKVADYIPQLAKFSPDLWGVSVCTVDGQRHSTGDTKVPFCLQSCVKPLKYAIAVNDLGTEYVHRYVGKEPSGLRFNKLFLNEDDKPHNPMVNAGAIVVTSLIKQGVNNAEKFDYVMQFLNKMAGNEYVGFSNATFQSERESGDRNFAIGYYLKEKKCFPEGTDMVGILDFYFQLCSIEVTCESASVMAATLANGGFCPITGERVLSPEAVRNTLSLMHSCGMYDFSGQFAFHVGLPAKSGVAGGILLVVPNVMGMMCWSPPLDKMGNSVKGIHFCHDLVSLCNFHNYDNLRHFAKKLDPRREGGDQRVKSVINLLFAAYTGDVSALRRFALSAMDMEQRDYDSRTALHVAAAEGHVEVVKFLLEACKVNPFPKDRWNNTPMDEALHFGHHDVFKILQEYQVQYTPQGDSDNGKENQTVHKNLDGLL

Turning to `CCN(CC)CC(=O)Nc1c(C)cccc1C`, the Potency result in assay [1], in assay [2], in assay [3] and in assay [4] was “inactive” in each case. Moreover, the compound was classed as inactive in assay [5].
Turning to `NC1=NCC2c3ccccc3Cc3ccccc3N12` (configuration not stated), the Potency entry in assay [1], in assay [2] and in assay [4] was “inactive” throughout. In addition, the call in assay [5] was inactive.
On to `Nc1c2c(nc3ccccc13)CCCC2O` (configuration not stated), for which the Potency entry in assay [1] and in assay [4] was “inactive” in each case. The compound was classed as inactive in assay [5].
As to `CCCCNc1c(C(=O)OCC)c(C)nc2c1cnn2CC`, the Potency result in assay [1], in assay [3] and in assay [4] was “inactive” each time.
As for `CCCC(C(=O)OCCN(CC)CC)(c1ccccc1)c1ccccc1`, the Potency result in assay [1], in assay [3] and in assay [4] was “inactive” each time. In addition, the outcome in assay [5] was inactive.
For `CC(C)(C)NCC(O)c1cc(O)cc(O)c1` (configuration not stated), the outcome in assay [5] was inactive.
As for `OCCN1CCN(CC/C=C2/c3ccccc3Sc3ccc(C(F)(F)F)cc32)CC1`, the Potency entry in assay [1], in assay [3] and in assay [4] was “inactive” in each case. The Potency in assay [2] was 22.8 µM (active).
Take `Cc1nc2sccn2c(=O)c1CCN1CCC(=C(c2ccc(F)cc2)c2ccc(F)cc2)CC1`: the Potency result in assay [1], in assay [2], in assay [3] and in assay [4] was “inactive” in each case. For the same compound, the call in assay [5] was inactive.
Turning to `CNCCCN1c2ccccc2CCc2ccccc21`, the Potency entry in assay [1] and in assay [4] was “inactive” each time. Also, the result in assay [5] was inactive.
